Experimental data published in PubChem BioAssay (EPA / NIEHS).
Results filed as inconclusive are left out. Calls of active or inactive are those of the source. Rule for the calls: active = hit-call score of the fitted dose curve at least 0.9, where 1 is the maximum; inconclusive = response in the unintended direction; inactive = score below 0.9.

Experiment: TOX21_p53_BLA_p3_viability: Viability Assessment in the Tox21 HCT-116 p53 Agonism Beta-lactamase Assay, Phase 3 (AID 2283593);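 note: cells exposed to compound for 16 h before reading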
How it was run: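 Cellular ATP was quantified by CellTiter-Glo luminescence, read after 30 min at room temperature. Beforehand, HCT116 cells (4000/well) received compound 5 h post-seeding, 217-fold diluted from DMSO, then incubated 16 h at 37C.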

| Compound | outcome |
| --- | --- |
| OCCOCCN1CCN(C2=Nc3ccccc3Sc3ccccc32)CC1 | inactive |
| CCOc1ccc(NC(=O)CC(C)O)cc1 (centres undefined) | inactive |
| CCCCCCCCc1ccc(S(=O)(=O)O)cc1 | inactive |
| CCC1(c2ccccc2)C(=O)NCNC1=O | inactive |
| CCCCCCCCCC(C)C=O (centres undefined) | inactive |
| CC(=O)CC(=O)Nc1ccc(C)cc1C | inactive |
| C=C(C#N)C(=O)OCC | inactive |
| CC(=O)O[C@@H]1CC2CCC1(C)C2(C)C (some centres undefined) | inactive |
| CCOC(=O)CCc1ccccc1 | inactive |
| Nc1ccc2c(O)cc(S(=O)(=O)O)cc2c1 | inactive |
| CCCOCCO | inactive |
| CC(CN=Cc1ccccc1O)N=Cc1ccccc1O (centres undefined) | inactive |
| OCCCCC(O)CO (centres undefined) | inactive |
| C=C(C)C(=O)OCC(CC)(COC(=O)C(=C)C)COC(=O)C(=C)C | inactive |
